aSyn 5UTR act: Activators via SNCA 5'UTR binding, MLPCN; alpha-synuclein 5'UTR reporter, activators screen; 300,000 compounds, 7.1% hits; activity score, % (tested at 7.5 µM), hits read low; in the data active = activity score below about -60%
* marks the source's active call; other numbers are inactive results. Not all results are given here.

SMILES	aSyn 5UTR act
CCc1ccc(-c2ccc(SCC(=O)Nc3nnc(C)s3)nn2)cc1	-83.3*
COc1ccc(N=Cc2nc(-c3ccco3)oc2O)cc1	-111.2*
COc1ccc(C(=O)Nc2cccc3ccccc23)cc1	-137.7*
COc1cc2c(cc1NC(=O)COC(=O)[C@@H](NC(=O)c1ccccc1F)C(C)C)oc1ccccc12	-85.0*
CC1=NN(c2nc(-c3ccc(C)cc3)cs2)C(=O)C1N=Nc1ccccc1O (stereo unspecified)	63.3
CCCc1cc(C(=O)N/N=C/c2cccn2C)cs1	-71.8*
Oc1ccccc1CNc1ccc(OC(F)(F)F)cc1	-72.1*
Clc1ccc(Nc2nc(-c3ccncc3)cs2)cc1	-85.4*
COc1ccc(NC2=C(NCCO)C(=O)c3ccccc3C2=O)cc1	-91.5*
CC(C)c1cc(C(F)(F)F)n2nc(C(=O)Nc3ccc4c(c3)OCO4)cc2n1	-83.1*
O=C1C2C3C=CC(C3)C2C(=O)N1c1ccc(-c2nc3ccccc3o2)cc1 (stereo unspecified)	-152.0*
Cc1cccc(N2CCN(C(=O)CCCOc3ccccc3)CC2)c1C	-85.9*
COc1c(OC(C)=O)ccc(/C=C/c2ccc3cccc(OC)c3n2)c1[N+](=O)[O-]	-146.3*
Cc1cc(N2CCOCC2)nc(SCC(=O)c2ccccc2)n1	-93.6*
Nc1c(C(=O)Nc2ccc3c(c2)OCCO3)nnn1Cc1cccc(Cl)c1	-152.9*
O=C(Cn1nnc(-c2ccccc2F)n1)N1CCCCC1	-120.2*
c1ccc(N2OCC3Cn4c(nc5ccccc54)C32)cc1 (stereo unspecified)	-63.7*
Nc1c(Cl)ncnc1N/N=C/c1ccnc2ccccc12	-68.0*
COc1cccc(OCC(=O)O/N=C(\N)c2ccncc2)c1	-90.0*
Clc1ccc(SCc2cc(-c3ccccc3)on2)cc1	-75.5*
O=C(Nc1ccc(CN2CCCCC2)cc1)c1sc2ccccc2c1Cl	-158.7*
O=C(OCc1csc(-c2ccccc2)n1)c1ccccc1O	-148.7*
NC(=O)CSc1nc2cccnc2n1-c1ccc(F)cc1	51.9
CCOC(=O)N1CCN(C(=O)CSCC(=O)Nc2nc(-c3ccc(Cl)s3)cs2)CC1	-85.3*
Oc1ccc(-c2csc(Nc3ncccn3)n2)cc1O	-177.8*
SMILES	aSyn 5UTR act
c1ccc(-c2cnc(-c3ccccc3)nc2)cc1	-66.4*
CC(C)OCCCNC(=O)c1ccc(Br)cc1	-73.4*
COc1ccc(C(=O)Nc2ccccc2C(=O)Nc2ccncc2)cc1	-104.6*
O=c1[nH]c(-c2ccccn2)nc2ccccc12	-96.3*
CCCCOc1ccc(-c2nc(=S)[nH][nH]2)cc1	-65.0*
O=C(Nc1cccc2ncccc12)c1ccc([N+](=O)[O-])o1	-169.5*
CC(C)c1ccc(C(=O)Nc2ccc(CN3CCOCC3)cc2)cc1	-68.1*
COc1ccc(-c2nc(-c3cccs3)no2)cc1	82.6
COc1ccc(Nc2nc(N)nc(CSc3nccn3C)n2)cc1	-86.8*
C/C(=N\Nc1nc2ccccc2[nH]1)c1ccccn1	86.7
CC(C)(C)c1ccc(-c2csc(NC(=O)CN3C(=O)NC4(CCCCC4)C3=O)n2)cc1	-78.7*
O=C(O)/C=C\C(=O)Nc1ccccc1C#Cc1ccc(Br)cc1	-290.4*
C(=N\Nc1nc(-c2ccccc2)cs1)/c1ccco1	-350.7*
CCc1nnc(NC(=O)CSc2nc(-c3ccc(OC)cc3)ns2)s1	-84.1*
Cc1ccc2nc(-c3ccc(NC(=O)C(C)N4C(=O)c5ccccc5C4=O)cc3)sc2c1 (stereo unspecified)	-101.8*
COc1ccc(Nc2nc3ccccc3n2C)cc1	-101.4*
CC1CCCN(C(=O)COc2ccc3c(c2)OCO3)C1 (stereo unspecified)	-69.2*
O=C(O)c1cccc(N/N=C/c2cn(-c3ccccc3)nc2-c2cccs2)c1	-68.5*
C(=N\Nc1nc2ccccc2[nH]1)/c1cccs1	-171.9*
COc1ccc(-c2csc(NC(=O)C3CCCO3)n2)cc1 (stereo unspecified)	-102.4*
COc1ccc2c(c1)CCc1c(C(=O)NCc3ccco3)noc1-2	-120.2*
CCOC(=O)c1cn2nc(SCc3ccccc3)nc2nc1C	-105.3*
COC(=O)c1ccc(C(=O)NC2CCCc3c2cnn3-c2ccc(C)c(C)c2)cc1 (stereo unspecified)	104.5
Cc1ccc(/C=N\Nc2nc3ccc(Cl)cc3[nH]2)o1	-192.3*
Cn1cccc1/C=N/NC(=O)c1cccs1	-70.0*
SMILES	aSyn 5UTR act
O=C(Nc1ccc(F)cc1)c1ccc2c(=O)n3c(nc2c1)CCCCC3	-103.8*
Cc1cccc(NC(=S)NNC(=O)c2csc(C)c2)c1	-76.7*
CC(=O)OC(CC(=O)O)C[N+](C)(C)C (stereo unspecified)	67.7
CCCC(=O)n1nc(-c2ccc(C)cc2)nc1NCc1ccco1	-88.1*
COC(=O)N1CCc2c(sc(NC(=O)C3COc4ccccc4O3)c2C(N)=O)C1 (stereo unspecified)	-136.7*
CC(=O)Nc1ccc(-c2nc3ccc(NC(C)=O)cc3o2)cc1	-103.9*
O=C(N/N=C/c1ccc(OCC(=O)N2CCCCC2)cc1)c1ccccc1O	-74.1*
COc1ccc(NC(=S)N/C(=N/CS(=O)(=O)c2ccccc2)c2ccccc2)cc1	-89.5*
COc1ccc(-n2nc3c(c2NC(=O)COc2ccccc2)CS(=O)(=O)C3)cc1	-75.9*
